Experimental data published in PubChem BioAssay (NCI).
About 83,000 compounds went through this panel and 20% of them were active in at least one assay; those are over-represented in the sample as a whole.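 Activity criterion: percent growth below 10, measured after cells in 96-well plates were exposed to a single compound concentration for 48 hours.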 Unmarked numbers belong to inactive results. Active and inactive are the calls of the source.

Experiments:
Test in all cases: NCI-60 one-dose screen, 48 h (100 = growth as untreated, 0 = no growth, -100 = all killed)
Settings in all cases: 10 µM unless noted
DU-145 prostate = tested on: DU-145 prostate
K-562 leukemia = tested on: K-562 leukemia
MALME-3M melanoma = tested on: MALME-3M melanoma
MDA-MB-231 breast = tested on: MDA-MB-231 breast
RXF 393 renal = tested on: RXF 393 renal
SF-268 CNS = tested on: SF-268 CNS
SF-295 CNS = tested on: SF-295 CNS
SF-539 CNS = tested on: SF-539 CNS
UACC-257 melanoma = tested on: UACC-257 melanoma
M14 melanoma = tested on: M14 melanoma
HCT-15 colon = tested on: HCT-15 colon
HT29 colon = tested on: HT29 colon
SNB-75 CNS = tested on: SNB-75 CNS
SNB-19 CNS = tested on: SNB-19 CNS
U251 CNS = tested on: U251 CNS
PC-3 prostate = tested on: PC-3 prostate
SK-MEL-5 melanoma = tested on: SK-MEL-5 melanoma
UACC-62 melanoma = tested on: UACC-62 melanoma
LOX IMVI melanoma = tested on: LOX IMVI melanoma
SK-MEL-28 melanoma = tested on: SK-MEL-28 melanoma

Row | Compound | growth (DU-145 prostate) | growth (K-562 leukemia) | growth (MALME-3M melanoma) | growth (MDA-MB-231 breast) | growth (RXF 393 renal) | growth (SF-268 CNS) | growth (SF-295 CNS) | growth (SF-539 CNS) | growth (UACC-257 melanoma) | growth (M14 melanoma) | growth (HCT-15 colon) | growth (HT29 colon) | growth (SNB-75 CNS) | growth (SNB-19 CNS) | growth (U251 CNS) | growth (PC-3 prostate) | growth (SK-MEL-5 melanoma) | growth (UACC-62 melanoma) | growth (LOX IMVI melanoma) | growth (SK-MEL-28 melanoma)
1 | O=C(N=c1oc2ccccc2cc1-c1cc2ccccc2[nH]1)c1ccc(Cl)cc1 | 51.3% | 26.5% | 94.1% | 51.2% | 59.9% | 35.5% | 60.3% | 52.8% | 98.7% | 79.7% | 25.7% | 65.7% | 53.6% | 32.6% | 28.9% | 27.2% | 96.1% | 63.1% | 60.5% | 95.3%
2 | O=c1ccn2nc3ccccc3c2[nH]1 | 128% | 98.5% | 86.7% | 91.3% | 123% | 110% | 118% | 95.9% | 130% | 98.6% | 91.7% | 96.1% | 85.2% | 95.5% | 96.4% | 88% | 96% | 92.5% | 96.3% | 182%
3 | COc1ccc2c(c1)O/C(=C\c1cccc(OCC(=O)Nc3nc4ccccc4s3)c1)C2=O | 28.6% | 5.15% (active) | -43.8% (active) | 74.8% | -29.3% (active) | 24.2% | 99.7% | 97.6% | 106% | 42.9% | 81.5% | 110% | 102% | 83.6% | 70.5% | 35% | 96.7% | 83.9% | -85% (active) | 96.7%
4 | Cc1ccc2nc(NC(=O)CSc3nc(-c4ccccc4)c(C#N)c(=O)n3Cc3ccccc3)sc2c1 | 103% | 73.3% | 78.6% | 82.5% | 75.8% | 92.1% | 95.3% | 90.4% | 98.3% | 88.1% | 96.6% | 105% | 63.5% | 78.3% | 87.8% | 71.9% | 83.1% | 53.5% | 83.1% | 79.1%
5 | Cc1ccc(C(=NN=C(N)N)c2ccc(C)cc2)cc1 | -16.6% (active) | 5.03% (active) | 40.4% | -11.3% (active) | -16.1% (active) | 16.7% | 0.547% (active) | -2.53% (active) | 25.9% | -74.7% (active) | 11.6% | 0.831% (active) | -1.11% (active) | 30.4% | 6.36% (active) | 16.3% | -68.6% (active) | 31.6% | -28.3% (active) | 21.4%
6 | Cc1nc2ccccc2n1CC1NC(=O)NC1=O (stereo not given) | 110% | 99.9% | 102% | 102% | 103% | 96.1% | 107% | 99.4% | 99.1% | 105% | 104% | 105% | 78.7% | 98.4% | 103% | 96.2% | 100% | 98.4% | 95.6% | 99.4%
7 | O=C(/C=C/c1ccco1)c1ccc(Nc2nc(Nc3ccc(F)cc3)nc(Nc3ccc(Cl)cc3)n2)cc1 | 77% | 67.4% | 75.1% | 55.1% | 35.6% | 80.2% | 65.4% | 102% | 101% | 84.5% | 78.5% | 61.8% | 62.5% | 107% | 73.2% | 72.7% | 73.8% | 81.7% | 74.7% | 60.3%
8 | Clc1cc(Cl)cc(Nc2ccc3cc(OCCCN4CCOCC4)ccc3n2)c1 | 40.6% | -27.3% (active) | 66.5% | -5.22% (active) | 5.08% (active) | 46.9% | -59.7% (active) | 9.86% (active) | 49% | 12.6% | 7.18% (active) | -39.5% (active) | 11% | 38.5% | 2.35% (active) | 21.8% | 71% | 12.9% | -77.6% (active) | 27.8%
9 | O=C(c1ccccc1)c1c(/C=C/c2ccccc2)nc2ccccc2c1/C=C/c1ccc(Br)cc1 | 105% | 97.3% | 106% | 100% | 104% | 91.6% | 101% | 106% | 99.8% | 96.8% | 108% | 102% | 83.1% | 88.9% | 95.9% | 90.2% | 101% | 82% | 90.6% | 108%
10 | CN(C)CC1C(=O)O[C@H]2[C@H]1CC/C(COC(=O)c1cc3ccccc3[nH]1)=C\CC[C@@]1(C)O[C@@H]21 (stereo not given in full) | -17.7% (active) | -11.4% (active) | -44.2% (active) | -41.2% (active) | -72.2% (active) | -59.7% (active) | 32.4% | -37.7% (active) | -86% (active) | -62.3% (active) | -57.9% (active) | -75.7% (active) | -59.6% (active) | 49.5% | -60.9% (active) | -23.7% (active) | -98.6% (active) | -52% (active) | -92.7% (active) | -59.1% (active)
11 | CN1CCN(CC(=O)Nc2nc(-c3cccc(NS(=O)(=O)c4cccc5c(N(C)C)cccc45)c3)cs2)CC1 | 81.3% | 9.93% (active) | 84% | 50.3% | 70.4% | 76.9% | 62.1% | 75.6% | 91.2% | 102% | 42.6% | 35.2% | 74.3% | 73.3% | 65.9% | 42.2% | 48.9% | 54% | 29.7% | 78.2%
12 | Cc1cc(NCCCCNc2ccnc3cc(Cl)ccc23)nc(Nc2ccc(C(=O)N3CCCCC3)cc2)n1 | 21.8% | -46.2% (active) | -76.3% (active) | -41.1% (active) | -74.4% (active) | -38.3% (active) | -60.3% (active) | -79.6% (active) | -67.5% (active) | -85% (active) | -31.6% (active) | -25.4% (active) | -73.4% (active) | 25.1% | -36.3% (active) | 12.2% | -96.5% (active) | -57.8% (active) | -78.3% (active) | -76.5% (active)
13 | COc1cc(OC)cc(C2CC(=O)Nc3c2c(C)nn3-c2nc3ccccc3[nH]2)c1 (stereo not given) | 53.3% | 9.41% (active) | 38.3% | 16.5% | -0.824% (active) | 29.3% | -62.9% (active) | 18.4% | 23.9% | 11.8% | 37.2% | 23.5% | -3.14% (active) | 21.9% | 16.8% | 26.4% | -62% (active) | -19.2% (active) | 1.34% (active) | 38.1%
14 | CCCCCS(=O)(=O)Nc1ccc(C(=O)O)cc1 | 103% | 104% | 98.2% | 106% | 114% | 101% | 110% | 102% | 95% | 101% | 109% | 97.2% | 92.3% | 106% | 92.8% | 102% | 100% | 98.8% | 99.9% | 111%
15 | Cc1cc(N2CCCC2)nc(NCc2cc(Nc3ccnc4cc(Cl)ccc34)ccc2F)n1 | -65.9% (active) | -31.9% (active) | -66.9% (active) | -69.8% (active) | -64.9% (active) | -56.2% (active) | -87.5% (active) | -70.4% (active) | -64% (active) | -80.3% (active) | -74.3% (active) | -41.6% (active) | -90.7% (active) | 1.18% (active) | -89.7% (active) | -38.8% (active) | -98.6% (active) | -77.8% (active) | -92.9% (active) | -71.4% (active)
